From PubChem BioAssay (EPA / NIEHS)
Values joined by “and” are separate entries in the source; they are usually repeats but may differ in a detail not shown here. Identical values can stand only once. Records with an inconclusive call do not appear. The source holds several records for some structures; these can differ, active in one and inactive in another. Active and inactive are the calls of the source. Rule for the calls, unless noted: active = hit-call score of the fitted dose curve at least 0.9, where 1 is the maximum; inactive = score below 0.9.

Assays:
[1] = TAMU_PeakParms_SingleDonor1434_Chronotropy: Texas A&M University (TAMU) 1.5-hr Human Induced Pluripotent Stem Cell (iPSC)-derived Cardiomyocytes Calcium (Ca+2) Flux Assay for Cardiotoxicity: Chronotropy (changes in peak frequency) (AID 2284217); conditions: actives raise or lower the signal
How it was run: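 iPSC-derived cardiomyocytes (single donor 1434) dosed at 0.2, 1, 10 and 100 uM in 0.5% DMSO for 1.5 h at 37C; Ca2+ dye fluorescence gave average beat frequency. Zero-beat points removed; bidirectional fit versus DMSO, POD as EC05.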

[2] = BSK_BT_PBMCCytotoxicity: PBMC Cytotoxicity Assessment in the BioMAP Diversity Plus: BT Assay (AID 2284225); conditions: primary human B cells with PBMC;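 note: PBMC viability measured by Alamar Blue dye reduction fluorescence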
How it was run: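 75,000 cells/well; cpd 1 h → SEB + TSST-1 (20 ng/mL final each) → 90 h → Alamar Blue 6 h → fluor. 546/580 nm. DMSO = neg. control/baseline.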

[3] = read-out: Secreted IgG (sIgG), gene 3500; assay: BSK_BT_sIgG: BioMAP Diversity Plus: BT Assay for Secreted IgG (sIgG) Biomarker Activity (AID 2284226); conditions: primary human B cells with PBMC
How it was run: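 Secreted IgG from a human primary B cell–PBMC co-culture was measured by ELISA 24 hours after dosing, with DMSO defining baseline activity.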

[4] = BSK_BT_Bcell_Proliferation: Viability Assessment in the BioMAP Diversity Plus: BT Assay for B cell Proliferation (AID 2284227); conditions: primary human B cells with PBMC
How it was run: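 Human B cells co-cultured with PBMC were dosed with test chemicals and relative cell number was quantified by SRB staining at 72 h. Cells were fixed in 10% TCA, stained with 0.1% SRB and read at 560 nm. Activity was fitted in the positive direction against DMSO.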

[5] = read-out: Interleukin 6 (IL6), IL6 (gene 3569); assay: BSK_BT_xIL6: BioMAP Diversity Plus: BT Assay for Interleukin 6 (IL6) Biomarker Activity (AID 2284228); conditions: primary human B cells with PBMC
How it was run: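 Human B cell/PBMC co-culture; secreted IL-6 quantified by Luminex xMAP 24 h after chemical dosing, fitted relative to DMSO. Parallel PBMC viability by Alamar Blue after 1 h pretreatment, 20 ng/mL SEB and TSST-1, 90 h incubation.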

[6] = IUF_NPC1a_proliferation_area_72hr: Leibniz Research Institute for Environmental Medicine (IUF) 72-hour Neural Progenitor Cell Proliferation Area Assay (NPC1a) (AID 2284208)
How it was run: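 Single 0.25–0.35 mm human fetal neural progenitor spheres in proliferation medium with EGF and FGF, exposed 72 h from plating without renewal at 37C, pH 7.2-7.6. Sphere area growth measured by automated phase-contrast imaging, relative to DMSO.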

[7] = IUF_NPC1_viability_72hr: Viability Assessment at 72 hours in the Leibniz Research Institute for Environmental Medicine (IUF) Neural Progenitor Cell Proliferation Assay (NPC1) (AID 2284209)
How it was run: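 Each well receives one 0.3 mm progenitor sphere from fetal brain cortex; test chemical is added at plating and left three days. Viability comes from alamar blue fluorescence, multiplexed with LDH and BrdU readouts in the same well.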

[8] = CCTE_Mundy_HCI_Cortical_Synap_Neur_Matur_NeuriteSpotCountPerNeuriteLength: CCTE's Synaptogenesis and Neurite Maturation Assay in rat cortical cells for Neurite Spot Count per Neurite Length, Mundy Lab (AID 2284210)
How it was run: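 Rat primary cortical cultures, AraC added at DIV 5 to suppress glia; chemical exposure from DIV 7 to DIV 12. Fixed cells stained for MAP2 and synaptophysin plus Hoechst; synaptophysin puncta per neurite length quantified by high-content imaging, relative to DMSO.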

[9] = CCTE_Mundy_HCI_Cortical_Synap_Neur_Matur_BPCount: CCTE's Synaptogenesis and Neurite Maturation Assay in rat cortical cells for Branch Point Count, Mundy Lab (AID 2284211)
How it was run: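 Branch point number is quantified by automated imaging of fluorescently labelled neurites and synapses in rat primary cortical neurons exposed from DIV 7 to DIV 12. Activity is analysed relative to DMSO negative control.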

[10] = CCTE_Mundy_HCI_Cortical_NOG_NeuriteCount: CCTE's Neurite Outgrowth Assay in rat cortical cells for Neurite Count, Mundy Lab (AID 2284212);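 note: cells fixed about two days after chemical exposure began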
How it was run: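 Neurite number per cell from high-content imaging of betaIII-tubulin immunostaining, with Hoechst nuclear counterstain.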

[11] = CCTE_Mundy_HCI_Cortical_NOG_NeuriteLength: CCTE's Neurite Outgrowth Assay in rat cortical cells for Neurite Length, Mundy Lab (AID 2284213);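 note: neurites imaged about 48 to 50 h after chemical exposure began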
How it was run: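 Neurite length was read by high-content imaging of βIII-tubulin-labelled neurites in rat primary cortical cultures. Activity was fitted relative to DMSO.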

[12] = CCTE_Mundy_HCI_Cortical_Synap_Neur_Matur_NeuriteLength: CCTE's Synaptogenesis and Neurite Maturation Assay in rat cortical cells for Neurite Length, Mundy Lab (AID 2284214)
How it was run: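 Neurite length in rat primary cortical cultures is imaged after MAP2, synaptophysin and Hoechst staining. Dosing starts DIV 7, ending DIV 12; DMSO serves as negative control and baseline.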

[13] = CCTE_Mundy_HCI_Cortical_Synap_Neur_Matur_NeuriteSpotCountPerNeuron: CCTE's Synaptogenesis and Neurite Maturation Assay in rat cortical cells for Neurite Spot Count per Neuron Count, Mundy Lab (AID 2284215)
How it was run: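 Rat primary cortical cultures given AraC at DIV 5, dosed from DIV 7 to DIV 12 with media change. Fixed, stained for MAP2, synaptophysin and Hoechst; neurite-associated synaptophysin puncta per neuron quantified by high-content imaging versus DMSO.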

[14] = CCTE_Mundy_HCI_Cortical_Synap_Neur_Matur_SynapseCount: CCTE's Synaptogenesis and Neurite Maturation Assay in rat cortical cells for Synapse Count, Mundy Lab (AID 2284218)
How it was run: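 Synapse count per neuron is measured in rat cortical neurons exposed to chemicals between DIV 7 and DIV 12, with glial growth arrested by AraC at DIV 5. Synaptophysin and MAP2 staining is imaged automatically; activity is fitted relative to DMSO.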

[15] = CCTE_Mundy_HCI_hN2_NOG_NeuriteCount: CCTE's Neurite Outgrowth Assay in human hN2 cells for Neurite Count, Mundy Lab (AID 2284219; active = hit-call score of the fitted dose curve at least 0.9, where 1 is the maximum)
How it was run: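 In this morphology assay, hNP1-derived neurons received test chemical 2 h post-plating and were fixed two days later in warm paraformaldehyde/sucrose containing Hoechst 33342. Neurites, labelled by rabbit anti-βIII-tubulin (1:800) and Alexa Fluor-488 (1:500), were counted automatically.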

[16] = CCTE_Mundy_HCI_hN2_NOG_NeuriteLength: CCTE's Neurite Outgrowth Assay in human hN2 cells for Neurite Length, Mundy Lab (AID 2284220; active = hit-call score of the fitted dose curve at least 0.9, where 1 is the maximum)
How it was run: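 Read-out is neurite length from high-content imaging of βIII-tubulin/Alexa Fluor-488-labelled neurons, referenced to DMSO controls.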

[17] = CCTE_Mundy_HCI_hN2_NOG_NeuronCount: CCTE's Neurite Outgrowth Assay in human hN2 cells for Neuron Count, Mundy Lab (AID 2284221; active = hit-call score of the fitted dose curve at least 0.9, where 1 is the maximum)
How it was run: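 Read-out is the number of betaIII-tubulin-positive neurons imaged by automated high-content analysis, with DMSO as negative control.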

[18] = CCTE_Mundy_HCI_Cortical_Synap_Neur_Matur_NeuriteCount: CCTE's Synaptogenesis and Neurite Maturation Assay in rat cortical cells for Neurite Count, Mundy Lab (AID 2284222)
How it was run: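 Rat primary cortical cells; AraC added at DIV 5, chemicals dosed with media change at DIV 7 through DIV 12. MAP2/synaptophysin/Hoechst immunostaining, high-content imaging of neurite number; fitted relative to DMSO.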

[19] = CCTE_Mundy_HCI_Cortical_Synap_Neur_Matur_CellBodySpotCount: CCTE's Synaptogenesis and Neurite Maturation Assay in rat cortical cells for Cell Body Spot Count, Mundy Lab (AID 2284223)
How it was run: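 Primary rat cortical cultures, AraC added at DIV 5; dosed DIV 7 through DIV 12 […]. Fixed, stained for MAP2 and synaptophysin with Hoechst; cell body-associated synaptophysin puncta per neuron counted by high-content imaging, loss vs DMSO.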

[20] = CCTE_Mundy_HCI_hNP1_Pro_ResponderAvgInten: CCTE's Proliferation Assay in human neuroprogenitor cells, Mundy Lab (AID 2284224; active = hit-call score of the fitted dose curve at least 0.9, where 1 is the maximum;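 note: human neural progenitor cells hNP1 derived from WA09 embryonic stem cells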)
How it was run: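 Proliferation read as average intensity of BrdU-positive cells, imaged at 26.25 h post-dosing: chemical exposure started after 40–44 h culture, BrdU during final 4 h, paraformaldehyde fixation. Positive-direction fit relative to DMSO.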

Measured: AC50

CC(C)(C)c1cc(O)ccc1O
inactive: [1]

O=C(O)C(F)(F)C(F)(F)C(F)(F)C(F)(F)C(F)(F)C(F)(F)F
inactive: [2] | [3] | [4] | [5]

COP(=O)(OC)O/C(=C\Cl)c1cc(Cl)c(Cl)cc1Cl
active: [6] 41.6 µM | [7] 34.3 µM | [10] 34 µM and 32.9 µM | [11] 32.5 µM and 31.3 µM | [15] 6.28 µM | [16] 5.52 µM | [17] 7.22 µM | [20] 67 µM
inactive: [8] | [9] | [12] | [13] | [14] | [18] | [19]

CC(C)c1ccc(CO)cc1
inactive: [2] | [3] | [4] | [5]

O=C1C2(Cl)C3(Cl)C4(Cl)C(Cl)(Cl)C5(Cl)C3(Cl)C1(Cl)C5(Cl)C24Cl (stereo not drawn)
active: [9] 22.7 µM | [10] 22.7 µM | [11] 16.7 µM | [12] 21.5 µM | [13] 20.7 µM | [14] 19.3 µM | [18] 24.1 µM | [19] 9.8 µM | [20] 21.7 µM
inactive: [8]

COP(=S)(OC)Oc1c(Cl)cc(C)cc1Cl
active: [2] 14.5 µM | [3] 22.9 µM
inactive: [4] | [5]

ClC(Cl)=C(Cl)C(Cl)=C(Cl)Cl
inactive: [1] | [3]
active: [2] 11.1 µM | [4] 14.2 µM | [5] 11.8 µM

Nc1ncc([N+](=O)[O-])s1
inactive: [2] | [3] | [4] | [5]

C(=NC1CCCCC1)=NC1CCCCC1
active: [2] 8.8 µM | [3] 1.82 µM | [4] 5.75 µM | [5] 9.07 µM

BrCCBr
inactive: [2] | [3] | [4] | [5]

OCc1ccco1
inactive: [2] | [5]
active: [3] 26.1 µM | [4] 26.7 µM

Oc1cccc2cccnc12
inactive: [1]

CCOP(=S)(OCC)Oc1nc(Cl)c(Cl)cc1Cl
inactive: [6] | [7] | [8] | [1] | [19]
active: [8] 50 µM | [9] 26.7 µM | [10] 32.4 µM | [11] 32 µM and 33.4 µM | [12] 31.2 µM and 29 µM | [13] 50 µM and 24.7 µM | [14] 50 µM and 27.4 µM | [15] 29.1 µM | [16] 28.4 µM | [17] 17.1 µM | [18] 30 µM | [19] 83.2 µM | [20] 24.3 µM and 73.3 µM

O=S(=O)(c1ccc(Cl)cc1)c1ccc(Cl)cc1
inactive: [2] | [3] | [4] | [5]

C=C(C)C(=O)[O][Sn]([CH2]CCC)([CH2]CCC)[CH2]CCC
active: [8] 0.0607 µM | [9] 0.0799 µM | [10] 0.123 µM | [11] 0.0893 µM | [12] 0.161 µM | [13] 0.0597 µM | [14] 0.0672 µM | [18] 0.223 µM | [19] 0.142 µM | [20] 0.249 µM

O=[N+]([O-])c1ccc2c3c(cccc13)CC2
active: [5] 20 µM
inactive: [2] | [3] | [4]

CCCCCCCCC(=O)NCc1ccc(O)c(OC)c1
inactive: [2] | [3] | [4] | [5]

CCCCC(CC)CO[N+](=O)[O-] (stereo not drawn)
inactive: [2] | [3] | [4] | [5]

Nc1ccc(-c2ccc(N)c(Cl)c2)cc1Cl
inactive: [2] | [5]
active: [3] 6.09 µM | [4] 20 µM

CCOP(=S)(OCC)Oc1ccc(S(C)=O)cc1 (stereo not drawn)
inactive: [2] | [3] | [4] | [5]

CC(=O)C(Cl)C(=O)N(C)C (stereo not drawn)
active: [2] 20 µM | [3] 20 µM | [4] 25 µM | [5] 27.9 µM

CCOP(=S)(OCC)SCCS(=O)(=O)CC
inactive: [2] | [3] | [4] | [5]

COC(=O)c1sccc1S(=O)(=O)NC(=O)Nc1nc(C)nc(OC)n1
inactive: [2] | [3] | [4] | [5]

O=C(OC1CCCCC1)c1ccccc1C(=O)OC1CCCCC1
active: [2] 34.8 µM | [3] 34.2 µM | [4] 31.7 µM | [5] 28.3 µM

O=C(O)CCC(F)(C(F)(F)F)C(F)(F)F
inactive: [2] | [3] | [4] | [5]

Oc1c(I)cc(I)cc1I
inactive: [2] | [3] | [4] | [5]

Oc1ccc(-c2ccccc2)cc1
inactive: [2] | [4] | [5]

Nc1cccc2ccccc12
active: [4] 20 µM
inactive: [2] | [3] | [5]
